Measured values from PubChem BioAssay.
Where “and” joins values, the source holds several entries; their conditions need not be identical. Equal values may be shown once. Calls of active or inactive are those of the source. Rule as the data show it: active = inhibition above about 80%; inactive = the rest.

Assay: LFS_MB_1R medulloblastoma cell growth inhibition, synergistic combos for chromothripsis tumors, cisplatin or BGB combos (AID 1671452)
Details: LFS_MB_1R medulloblastoma cells, measured here: combination with cisplatin, at 0.5 µM, stronger effect = higher value
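Also: cells exposed for 96 hours before readout.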

Structure (SMILES)	inhibition
COc1ccccc1S(=O)(=O)Nc1ccc2c(c1)CN(C)C(=O)N2	-10.4%
Cc1cc(C#N)cc(C)c1Oc1nc(Nc2ccc(C#N)cc2)nc(N)c1Br	-11.1%
Nc1ncn(C2OC(CO)C(O)C2O)c(=O)n1 (stereo not drawn)	-16%
Cc1cc(C)c(Nc2ccnc(Nc3ccc(C#N)cc3)n2)c(C)c1	-56.3%
COc1ccc(CC(N)C(=O)NC2C(CO)OC(n3cnc4c(N(C)C)ncnc43)C2O)cc1 (stereo not drawn)	59.4% and 79.7%
O=c1ccn(C2OC(CO)C(O)C2O)c(=O)[nH]1 (stereo not drawn)	-10% and 2.17%
CC=C1NC(=O)C2CSSCCC=CC(CC(=O)NC(C(C)C)C(=O)N2)OC(=O)C(C(C)C)NC1=O (stereo not drawn)	100% and 110%
CN(C)CC(=O)Nc1ccc2[nH]c(=O)c3ccccc3c2c1	0.486% and -10.2% and -9.3%
CC1OC(n2cc(F)c(=O)[nH]c2=O)C(O)C1O (stereo not drawn)	-21.6%
Nc1ccn(C2OC(CO)C(O)C2(F)F)c(=O)n1 (stereo not drawn)	49.7% and 24.2% and 32.2%
Cc1cn(C2CC(N=[N+]=[N-])C(CO)O2)c(=O)[nH]c1=O (stereo not drawn)	-50% and -12.6%
CC(C=CC(=O)NO)=CC(C)C(=O)c1ccc(N(C)C)cc1 (stereo not drawn)	99.9%
NC(=S)NN=Cc1ncccc1N	22.7%
CC(C)(C#N)c1ccc(N2C(=O)OCc3cnc4ccc(-c5cnc6ccccc6c5)cc4c32)cc1	-39.8%
CC1CN(c2c(F)c(N)c3c(=O)c(C(=O)O)cn(C4CC4)c3c2F)CC(C)N1 (stereo not drawn)	-11.6%
CCCCN(Cc1ccc(C(=O)NO)cc1)C(=O)Nc1ccccc1	3.43% and 2.01%
O=c1[nH]cnc2c1ncn2C1OC(CO)C(O)C1O (stereo not drawn)	-65.5% and -12.7%
Cc1cc(C=CC#N)cc(C)c1Nc1ccnc(Nc2ccc(C#N)cc2)n1	2.17%
CC(Oc1cc(-c2cnn(C3CCNCC3)c2)cnc1N)c1c(Cl)ccc(F)c1Cl (stereo not drawn)	-34%
O=C(O)c1cc2cccc([N+](=O)[O-])c2[nH]1	-18.7%
O=c1[nH]c(=O)n(C2CC(O)C(CO)O2)cc1I (stereo not drawn)	-105%

Same assay, conditions: LFS_MB_1R medulloblastoma cells, measured here: combination with cisplatin, at 5 µM, stronger effect = higher value

Structure (SMILES)	inhibition
COc1ccccc1S(=O)(=O)Nc1ccc2c(c1)CN(C)C(=O)N2	42.8%
Cc1cc(C#N)cc(C)c1Oc1nc(Nc2ccc(C#N)cc2)nc(N)c1Br	-7.4%
Nc1ncn(C2OC(CO)C(O)C2O)c(=O)n1 (stereo not drawn)	-12%
Cc1cc(C)c(Nc2ccnc(Nc3ccc(C#N)cc3)n2)c(C)c1	-12.2%
COc1ccc(CC(N)C(=O)NC2C(CO)OC(n3cnc4c(N(C)C)ncnc43)C2O)cc1 (stereo not drawn)	102% and 99%
O=c1ccn(C2OC(CO)C(O)C2O)c(=O)[nH]1 (stereo not drawn)	-46% and -44.9%
CC=C1NC(=O)C2CSSCCC=CC(CC(=O)NC(C(C)C)C(=O)N2)OC(=O)C(C(C)C)NC1=O (stereo not drawn)	98.8% and 99.1%
CN(C)CC(=O)Nc1ccc2[nH]c(=O)c3ccccc3c2c1	-18.1% and 3.23% and -15.4%
CC1OC(n2cc(F)c(=O)[nH]c2=O)C(O)C1O (stereo not drawn)	-58.4%
Nc1ccn(C2OC(CO)C(O)C2(F)F)c(=O)n1 (stereo not drawn)	66.7% and 77.2% and 68.3%
Cc1cn(C2CC(N=[N+]=[N-])C(CO)O2)c(=O)[nH]c1=O (stereo not drawn)	-73.7% and 10.3%
CC(C=CC(=O)NO)=CC(C)C(=O)c1ccc(N(C)C)cc1 (stereo not drawn)	98.9%
NC(=S)NN=Cc1ncccc1N	-19.1%
CC(C)(C#N)c1ccc(N2C(=O)OCc3cnc4ccc(-c5cnc6ccccc6c5)cc4c32)cc1	24%
CC1CN(c2c(F)c(N)c3c(=O)c(C(=O)O)cn(C4CC4)c3c2F)CC(C)N1 (stereo not drawn)	6.53%
CCCCN(Cc1ccc(C(=O)NO)cc1)C(=O)Nc1ccccc1	21.2% and 8.3%
O=c1[nH]cnc2c1ncn2C1OC(CO)C(O)C1O (stereo not drawn)	-61.2% and -68.6%
Cc1cc(C=CC#N)cc(C)c1Nc1ccnc(Nc2ccc(C#N)cc2)n1	-13.4%
CC(Oc1cc(-c2cnn(C3CCNCC3)c2)cnc1N)c1c(Cl)ccc(F)c1Cl (stereo not drawn)	26.2%
O=C(O)c1cc2cccc([N+](=O)[O-])c2[nH]1	-30.6%
O=c1[nH]c(=O)n(C2CC(O)C(CO)O2)cc1I (stereo not drawn)	-24%

Assay: HTB85 osteosarcoma cell growth inhibition, synergistic combos for chromothripsis tumors, BGB or cisplatin IC20 combos (AID 1671453);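 also: 0% = vehicle DMSO and 100% = high DMSO killing control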
Details: HTB85 osteosarcoma cells, drug combinations, at 0.5 µM, stronger effect = higher value

Structure (SMILES)	inhibition
COc1ccccc1S(=O)(=O)Nc1ccc2c(c1)CN(C)C(=O)N2	-7.92% (inactive)
Cc1cc(C#N)cc(C)c1Oc1nc(Nc2ccc(C#N)cc2)nc(N)c1Br	-2.4% (inactive)
Nc1ncn(C2OC(CO)C(O)C2O)c(=O)n1 (stereo not drawn)	-6.96% (inactive)
Cc1cc(C)c(Nc2ccnc(Nc3ccc(C#N)cc3)n2)c(C)c1	-1.97% (inactive)
COc1ccc(CC(N)C(=O)NC2C(CO)OC(n3cnc4c(N(C)C)ncnc43)C2O)cc1 (stereo not drawn)	82.9% (active) and 95.9% (active)
O=c1ccn(C2OC(CO)C(O)C2O)c(=O)[nH]1 (stereo not drawn)	10.7% (inactive) and -20.8% (inactive)
CC=C1NC(=O)C2CSSCCC=CC(CC(=O)NC(C(C)C)C(=O)N2)OC(=O)C(C(C)C)NC1=O (stereo not drawn)	99.8% (active)
CN(C)CC(=O)Nc1ccc2[nH]c(=O)c3ccccc3c2c1	-2.64% (inactive) and 6.11% (inactive) and -9.79% (inactive)
CC1OC(n2cc(F)c(=O)[nH]c2=O)C(O)C1O (stereo not drawn)	-23.8% (inactive)
Nc1ccn(C2OC(CO)C(O)C2(F)F)c(=O)n1 (stereo not drawn)	86.6% (active) and 90.3% (active) and 89.1% (active)
Cc1cn(C2CC(N=[N+]=[N-])C(CO)O2)c(=O)[nH]c1=O (stereo not drawn)	-30.9% (inactive) and 5.14% (inactive)
CC(C=CC(=O)NO)=CC(C)C(=O)c1ccc(N(C)C)cc1 (stereo not drawn)	98.7% (active)
NC(=S)NN=Cc1ncccc1N	-8.27% (inactive)
CC(C)(C#N)c1ccc(N2C(=O)OCc3cnc4ccc(-c5cnc6ccccc6c5)cc4c32)cc1	3.37% (inactive)
CC1CN(c2c(F)c(N)c3c(=O)c(C(=O)O)cn(C4CC4)c3c2F)CC(C)N1 (stereo not drawn)	-1.44% (inactive)
CCCCN(Cc1ccc(C(=O)NO)cc1)C(=O)Nc1ccccc1	19.9% (inactive) and 9.96% (inactive)
O=c1[nH]cnc2c1ncn2C1OC(CO)C(O)C1O (stereo not drawn)	-33.2% (inactive) and -8.83% (inactive)
Cc1cc(C=CC#N)cc(C)c1Nc1ccnc(Nc2ccc(C#N)cc2)n1	-10.2% (inactive)
CC(Oc1cc(-c2cnn(C3CCNCC3)c2)cnc1N)c1c(Cl)ccc(F)c1Cl (stereo not drawn)	2.72% (inactive)
O=C(O)c1cc2cccc([N+](=O)[O-])c2[nH]1	-15.9% (inactive)
O=c1[nH]c(=O)n(C2CC(O)C(CO)O2)cc1I (stereo not drawn)	-28.2% (inactive)
